Consider 28 compounds from PubChem BioAssay (NCI).

Test in all cases: NCI-60 one-dose screen, 48 h (100 = growth as untreated, 0 = no growth, -100 = all killed)
What all share (conditions): 10 µM

The subject of test [1] is NCI-H23 lung.
The test system of test [2] is NCI-H226 lung.
Test [3] concerns NCI-H322M lung.
The subject of test [4] is HOP-62 NSCLC.
For test [5], the system named is NCI-H460 lung.
In test [6] the test system is HOP-92 NSCLC.
Test [7] concerns NCI-H522 lung.
In test [8] the test system is A549/ATCC NSCLC.
The subject of test [9] is 786-0 renal.
The test system of test [10] is COLO 205 colon.

About 83,000 compounds went through this panel and 20% of them were active in at least one assay; those are over-represented in the sample as a whole.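 Note: values are percent growth. 100 is the growth of untreated cells, values between 100 and 0 indicate rising inhibition; between -100 and 0 indicates cell death.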 Values without a mark were called inactive. Active and inactive are the calls of the source. How the source made its calls: active means growth percent below 10; inactive means the rest.

`O=C(c1ccccc1)C(Sc1ccccc1)c1ccccc1` (stereo not given): the growth in [1] was 76.4%; in test [2] it was 94%; in test [3], 108%; in test [4], 93%; in test [5], 67.8%; in test [6], 67.2%. The growth in test [7] is 62.4%; in [8] it was 92%; in test [9], 104%; in [10], 108%.
In the case of `COc1cc(/C=C/C(=O)c2cc(-c3ccc(C(F)(F)F)cc3)ccc2O)cc(OC)c1OC`, the growth was 64.3% in test [1]; 84.1% in [2]; 82.1% in test [3]; 98.7% in test [4]; 56.5% in test [5]; 63.1% in test [6]. Besides, the growth in [7] was 40.8%; in test [8] it was 81.4%; in [9], 80.3%; in test [10] it was 71.6%.
In the case of `CCCCCCCCCCCCCC[n+]1ccc(C)cc1`, the growth is -19% (active) in [1]; 31.7% in test [2]; 5.57% (active) in test [3]; -39.2% (active) in [4]; -74.1% (active) in test [5]; -49.7% (active) in test [6]. The growth was -11.8% (active) in [7], -30.5% (active) in test [8], -3.94% (active) in test [9] and -89.9% (active) in test [10].
Regarding `CC(=O)OC1Oc2ccccc2-c2oc(=O)c(-c3cc(=O)oc4cc(O)ccc34)cc21` (stereo not given), the growth is 80.8% in [1]; 91.5% in [2]; 89.2% in [3]; 93.8% in test [4]; 93.8% in [5]; 44.8% in test [6]. Moreover, the growth in test [7] is 69.6%; in test [8], 84.3%; in test [9], 80.4%; in test [10], 101%.
Consider `O=C1c2cc(Cl)ccc2-c2c(O)cc(Cl)cc21`, for which the growth is 49.3% in [1]; 94% in test [2]; 109% in [3]; 89.6% in test [4]; 99.5% in [5]; 52.8% in [6]. The growth in [7] is 76.2%; in test [8] it was 105%; in [9] it was 103%; in test [10] it was 92%.
As for `Cc1cc(C)c(/C=C2\C(=O)Nc3ccc(NC(=O)CCCCCCC(=O)NO)cc32)[nH]1`, the growth in [1] is 52.4%; in test [2], 65.6%; in test [3], 31.3%; in [4], 34%; in [5], 77.4%; in test [6], -30.4% (active). Besides, the growth is -10.6% (active) in test [7], 82% in test [8], 72% in [9] and 3.61% (active) in test [10].
Turning to `Cc1cc(OI)c(C(C)C)cc1-c1cc(C(C)C)c(OI)cc1C`, the growth in test [1] is 94.9%; in test [2], 93.7%; in test [3] it was 95.9%; in [4], 84.9%; in test [5], 106%; in [6], 101%. Moreover, the growth is 94.5% in test [7], 94.3% in test [8], 103% in [9] and 114% in test [10].
`CN1CCN(c2nc(-c3cccnc3)nc3sc4c(c23)CCCCCC4)CC1`: the growth in [1] was 93.7%; in [2], 93.1%; in test [3] it was 99.3%; in [4] it was 85.5%; in test [5], 98%; in [6], -2.98% (active). For the same compound, the growth in test [7] is 103%; in [8] it was 91.2%; in [9] it was 92.8%; in test [10], 102%.
For `C/C(=N/NC(=O)c1sc(=S)n(C)c1N)c1cc2cc(Cl)ccc2o1`, the growth in [1] was 97.9%; in [2], 102%; in [3], 88.1%; in test [4] it was 96.5%; in test [5] it was 89%; in test [6] it was 114%. For the same compound, the growth in test [7] is 88.6%; in [8], 8.04% (active); in [9], 106%; in test [10], 104%.
As for `O=C(O)CN1C(=O)C=CC1=O`, the growth in test [1] was 106%; in test [2] it was 108%; in [3], 90.9%; in test [4] it was 107%; in test [5] it was 107%; in [6], 111%. The growth in [7] was 103%; in [8] it was 108%; in test [9] it was 103%; in [10], 94.8%.
As for `FC(F)(F)c1ccc(-c2cnc(Br)nc2NC2CCCCCC2)cc1`, the growth was 33.1% in [1]; 53.1% in [2]; 78.2% in test [3]; 53.5% in test [4]; 28.6% in test [5]; -21.4% (active) in test [6]. The growth in test [7] is 7.77% (active); in [8], 28.8%; in test [9] it was 54.6%; in test [10], 25.1%.
As for `Cc1ccc(-n2c(-c3cc4c([nH]c5ccccc54)c(-c4cccc(O)c4)n3)n[nH]c2=S)cc1`, the growth in test [1] was 22.9%; in test [2], -27.1% (active); in test [3], -2.32% (active); in test [4], -24% (active); in [5], 4.05% (active); in test [6], 34.3%. Besides, the growth in test [7] is -39.9% (active); in [8], 2.93% (active); in test [9], 10.8%; in [10] it was 17.8%.
As to `O=C(Nc1ccc(OS(=O)(=O)Cc2ccccc2)cc1)C12CC3CC(CC(C3)C1)C2`, the growth in [1] is 84.8%; in test [2], 90.3%; in test [3] it was 95.3%; in test [4], 79.3%; in test [5] it was 68.8%; in [6] it was 59.9%. The growth in test [7] is 81.6%; in test [8] it was 78.5%; in test [9] it was 94.1%; in test [10], 27.4%.
Consider `Cc1ccc(C)c2c1sc1nc3n[nH]c(N)c3c(=N)n12`, for which the growth in test [1] is 107%; in test [2], 105%; in [3] it was 113%; in test [4], 104%; in [5] it was 107%; in [6] it was 97.2%. Besides, the growth was 87.4% in test [7], 106% in test [8], 111% in [9] and 112% in test [10].
`CC1(C)Cc2c(cn(Cc3ccccc3)c2-c2ccccc2)-c2oncc21`: the growth in [1] is 96.7%; in test [2], 92.2%; in test [3], 126%; in test [4], 107%; in test [5], 113%; in test [6], 67.8%. The growth in test [7] is 90.1%; in test [8], 86.2%; in [9] it was 97.5%; in [10], 103%.
For `O=C(Nc1cccc(Cl)c1)Nc1cc2ncncc2cc1OCc1cccc(F)c1`, the growth is 20.6% in test [1]; 37.1% in test [2]; 15.5% in [3]; -4.3% (active) in test [4]; 4.36% (active) in test [5]; -4.78% (active) in [6]. For the same compound, the growth in test [7] was -8.47% (active); in [8], 2.26% (active); in test [9], 39%; in [10] it was -69.6% (active).
With `O=C1/C(=C/c2ccc(O)cc2O)N=C2SCCCN12`, the growth in test [1] was 95.2%; in test [2], 106%; in test [3], 97.8%; in [4], 85.4%; in test [5], 110%; in test [6], 108%. The growth is 92.3% in [7], 92.1% in test [8], 81.9% in [9] and 106% in [10].
For `C[N+]1(CC2CO2)CCCCCC1` (stereo not given), the growth was 110% in test [1]; 99.4% in [2]; 107% in test [3]; 103% in [4]; 106% in test [5]; 113% in [6]. The growth was 107% in test [7], 107% in test [8], 105% in test [9] and 120% in [10].
Turning to `CCOc1nc(-c2ccccc2)cc2c(O)c(C(=O)NCCCO)[nH]c(=O)c12`, the growth is 103% in test [1]; 94.7% in [2]; 106% in [3]; 91.1% in test [4]; 110% in [5]; 66% in [6]. The growth is 77.4% in test [7], 106% in test [8], 106% in [9] and 118% in test [10].
`COc1ccc(C2C=C(c3ccc(Cl)c(Cl)c3)N=C3SC(C)=CN32)cc1OC` (stereo not given): the growth in test [1] was 64%; in test [2] it was 79.7%; in test [3], 71.7%; in test [4], 82.3%; in [5] it was 70.2%; in test [6], 47.2%. Further, the growth in test [7] is 57.9%; in [8], 58.6%; in test [9] it was 78.8%; in test [10] it was 72.1%.
`N=C(N)c1ccc(-c2ccc(-c3ccccc3)s2)s1`: the growth in test [1] is 54.6%; in [2] it was -19.8% (active); in test [3] it was -86.2% (active); in test [4], -83.9% (active); in test [5] it was -70% (active); in test [6], -37.8% (active). The growth in test [7] was -69.4% (active); in [8], -60.8% (active); in test [9], -36.7% (active); in test [10], -96.3% (active).
With `CC(C)C[C@H](NC(=O)CCn1ccc2ccccc2c1=O)B(O)O`, the growth in [1] was 63.4%; in test [2], -16.2% (active); in [3], 91%; in test [4] it was 82.7%; in test [5], 93.8%; in [6], 90.1%. The growth in test [7] was 19.9%; in [8], 58%; in test [9], 48.5%; in test [10] it was 48.7%.
Turning to `CCCCn1c(=O)[nH]c(N)c(C(c2ccc(Cl)cc2)c2c(N)[nH]c(=O)n(CCCC)c2=O)c1=O`, the growth is 53.9% in test [1]; 58.7% in [2]; 63.6% in test [3]; 59.1% in test [4]; 32% in test [5]; 54.7% in test [6]. For the same compound, the growth in test [7] is 37.9%; in [8] it was 40.2%; in test [9] it was 41%; in test [10] it was 43.9%.
In the case of `C=CCn1ccc(=O)nc1SC`, the growth in test [1] is 107%; in test [2], 112%; in [3] it was 111%; in test [4] it was 97.1%; in test [5] it was 104%; in [6], 97.3%. Also, the growth in test [7] is 100%; in test [8], 111%; in test [9] it was 101%; in test [10], 106%.
For `Cc1ccc(/C(CS(=O)(=O)c2ccc(C)cc2)=N\O)cc1`, the growth in [1] was 99.9%; in [2] it was 93.6%; in [3], 104%; in test [4], 111%; in [5], 106%; in test [6], 87.4%. In addition, the growth is 97% in [7], 94.6% in test [8], 102% in test [9] and 118% in test [10].
Regarding `CCCOCC(O)CNCCN` (stereo not given), the growth in test [1] was 109%; in test [2], 121%; in test [3], 105%; in [4] it was 92.6%; in [5], 104%; in [6], 56.9%. The growth in test [7] was 102%; in [8] it was 102%; in test [9], 105%; in test [10], 110%.
As to `CCn1nc(-c2ccccn2)c2cccnc2c1=S`, the growth is 36.8% in [1]; 93.8% in [2]; 87.3% in [3]; 98% in [4]; 53.7% in test [5]; 73.4% in test [6]. The growth in test [7] is 70.5%; in test [8], 44.8%; in test [9] it was 106%; in test [10] it was 30.9%.
Take `COc1ccc2nc(NC(=O)Nc3c(F)cccc3F)sc2c1`: the growth in test [1] was 105%; in [2] it was 94%; in test [3], 99.5%; in test [4], 106%; in test [5] it was 99.3%; in [6], 93.1%. Also, the growth was 96.8% in [7], 96.3% in test [8], 94.3% in [9] and 125% in test [10].
